Laboratory results from PubChem BioAssay (EPA / NIEHS).
The source made the active and inactive calls. Rule for the calls: active = hit-call score of the fitted dose curve at least 0.9, where 1 is the maximum; inactive = score below 0.9.

Read-out: solute carrier (SLCO1B1), SLCO1B1 (gene 10599)
Assay: LTEA_HepaRG_SLCO1B1: Life Technologies and Expression Analysis (LTEA) Assay for solute carrier (SLCO1B1) using HepaRG (AID 2283530)
Conditions: mRNA level, 48 h; actives raise or lower the signal
Procedure: LTEA_HepaRG is a cell based, multiplexed-readout assay that uses HepaRG, a human liver cell line, with measurements taken at 48 hours after chemical dosing on a 96-well plate.LTEA_HepaRG_SLCO1B1 is one of 102 assay component(s) measured in the LTEA HepaRG cell culture assay. It is a marker of NR mediated transport.Data from the assay component LTEA_HepaRG_SLCO1B1 was analyzed into 1 endpoint. This assay endpoint, LTEA_HepaRG_SLCO1B1, was analyzed with bidirectional fitting relative to DMSO as the negative control and baseline of activity. Using a type of inducible reporter, measures of mRNA induction for gain or loss-of-signal activity can be used to understand regulation of transcription factor activity. To generalize the intended target to other relatable targets, this assay endpoint is annotated to the transporter intended target family, where the subfamily is organic anion transporter.
A total of 1060 chemcials from the ToxCast library were tested in eight-point concentration-response experiments. Cell culture and cytotoxicity assays were conducted at Thermo Fisher Scientific's Custom Services facility (Madison, WI). A single lot of human HepaRG cells (Thermo Fisher Scientific, Frederick, MD) was used for the cell culture experiments. 96-well format collagen type I coated plates of human HepaRG cells were prepared using established methods. Briefly, cryopreserved HepaRG cells were thawed, plated at a density of approximately 100,000 cells/well in HepaRG Thaw, Plate, and General Purpose media (HPRG770, Thermo Fisher Scientific), and incubated for 48 hours. 0.5% DMSO was selected as vehicle control to balance the requisite need of DMSO in HepaRG cultures to maintain differentiation (for example, baseline metabolism, proportions of hepatocytes vs. cholangiocytes), while enabling further hepatic receptor pathway activation (for example, PXR and CAR) in response to chemical exposure. 48 hours after plating, the culture medium was replaced with HepaRG Serum-Free Incudtion Media. Cells were exposed to each test chemical in duplicate and maintained in CO2 incubators for another 48 hours. Chemical plates were thawed to room temperature and 200x concentrations of treatment groups were prepared. 8-point conentration-reponse curves were made with the highest exposure at 100 uM, followed by half-log dilutions, all in 0.5% DMSO. Each test plate contained variouse controls, induction positive controls (1mM phenobarbital), cytotoxicity positive controls ([…] aflatoxin B1), vehicle controls (0.5% DMSO), and total lysis controls (0.5% DMSO). Cell morphology images were taken using an Essen IncuCyte FLR automated microscope, with six 96-well plates imaged in about 24 minutes. Images were captured and exported and JPEG files. Spent culture media was transfered to black-well plates for the LDH assay, and remaining media was sorted at -80 C for later use. Cells were treated with RLT buffer and frozen until shipped for gene expression analysis. Total RNA was isolated from the cell suspension in 75 uL of Buffer RLT (Qiagen, Germantown, MD 20874) by Quintiles/Expression Analysis (Durham, NC) using a custom isolation procedure. Total RNA from each plate well was transferred to a preamplification plate. Fluidigm's 96.96 Dynamic ArrayTM (Fluidigm, Amsterdam, the Netherlands) technology was used for gene expression analyses by quantitative reverse transcription polymerase chain reaction (qRT-PCR, performed by Quintiles/Expression Analysis, Durham, NC)89. Standard TaqManTM Assays (Applied Biosystems/ThermoFisher Scientific, Foster City, CA) were used to assess the expression of 93 genes selected based on their selectivity and sensitivity to important hepatic receptors known to be modulated by environmental chemicals; importance in human hepatocyte functionality; and hepatotoxicity. […]

Compound	outcome	AC50
O=c1c(-c2ccc(O)cc2)coc2cc(O)ccc12	inactive	–
CCCCOCCO	inactive	–
O=C(O)c1ccccc1C(c1ccc(O)cc1)c1ccc(O)cc1	inactive	–
N#C[C@@H]1CC(F)(F)CN1C(=O)CNC1CC2CCC(C1)N2c1ncccn1 (stereo not given in full)	inactive	–
NC(=O)N1C(=O)C(C(=O)c2cc(Cl)cs2)c2cc(F)c(Cl)cc21 (stereo not given)	–	19.3 µM (active)
ClC1=C(Cl)C(Cl)(Cl)C(Cl)=C1Cl	inactive	–
CCN(CC)CCNc1ccc(CNC=O)c2sc3ccc(OC)cc3c(=O)c12	inactive	–
CC(C)(C)c1cccc(C(C)(C)C)c1O	inactive	–
C#C[C@]1(O)CC[C@H]2[C@@H]3CCC4=CC(=O)CC[C@@H]4[C@H]3CC[C@@]21C	inactive	–
OC1CCCCC1	inactive	–
C[C@@H]1C[C@H]2[C@@H]3CCC4=CC(=O)C=C[C@]4(C)[C@@]3(F)[C@@H](O)C[C@]2(C)[C@@]1(O)C(=O)COP(=O)(O)O	inactive	–
CCCCCCCCC(=O)O	inactive	–
Cc1cc(CCN2CCN(c3nsc4ccccc34)CC2)cc2c1NC(=O)CC2(C)C	–	77.5 µM (active)
C=C(C)C(=O)OCCC(F)(F)C(F)(F)C(F)(F)C(F)(F)C(F)(F)C(F)(F)F	inactive	–
CC(C)CCCCCCOC(=O)CCCCC(=O)OCCCCCCC(C)C	inactive	–
CCCCCCCC(=O)O	inactive	–
CCCCC(CC)COC(=O)CCCCC(=O)OCc1ccccc1 (stereo not given)	inactive	–
Oc1cc2ccccc2c2ccccc12	inactive	–
c1ccc2c(c1)Cc1ccccc1-2	inactive	–
c1ccc2c(c1)ccc1ccccc12	inactive	–

Compound	outcome	AC50
COCC(C)O (stereo not given)	inactive	–
O=[N+]([O-])c1ccc(O)cc1	inactive	–
CCc1nn(C2CCCCC2)c2cc(C3(C#N)CCC(C(=O)O)CC3)ccc12 (stereo not given)	–	56.2 µM (active)
O=C(OCCOCCOC(=O)c1ccccc1)c1ccccc1	inactive	–
CN1CCC[C@H]1c1cccnc1	inactive	–
OCCC(F)(F)C(F)(F)C(F)(F)C(F)(F)C(F)(F)C(F)(F)F	inactive	–
CCC(C)(C)C1CCC(O)CC1 (stereo not given)	inactive	–
Oc1cccc(O)c1	inactive	–
c1ccc2cc3c(ccc4ccccc43)cc2c1	–	8.09 µM (active)
CC(C)(C)CC(C)(C)c1ccc(O)c(-n2nc3ccccc3n2)c1	inactive	–
O=C(O)Cc1cc(I)c(Oc2cc(I)c(O)c(I)c2)c(I)c1	–	56.2 µM (active)
CC(O)CO (stereo not given)	inactive	–
CC(=O)NC1(c2cccc(F)c2)CCN(CC[C@@]2(c3ccc(Cl)c(Cl)c3)CN(c3ccccc3)C(=O)CO2)CC1	–	79.7 µM (active)
CCOC(=O)CC(O)(CC(=O)OCC)C(=O)OCC	inactive	–
CCCOC(=O)c1ccc(O)cc1	inactive	–
COc1ccc([N+](=O)[O-])cc1N	inactive	–
NC(=O)N(O)[C@@H]1C=C[C@H](Oc2cccc(Oc3ccc(F)cc3)c2)C1	–	86.1 µM (active)
CCCCCCCCOC(=O)CCCCCCCCC(=O)OCCCCCCCC	inactive	–
OCCC(F)(F)C(F)(F)C(F)(F)C(F)(F)C(F)(F)C(F)(F)C(F)(F)C(F)(F)F	inactive	–
CCCCC(CC)COC(=O)CCCCC(=O)OCC(CC)CCCC (stereo not given)	inactive	–
